# Bioassay records as filed in PubChem.
# Only a selection was taken, and hits are over-represented in it overall.
# Pf Dd2 growth = qHTS Primary assay for Inhibitors of Plasmodium falciparum Dd2 growth in vitro; actives 4.3% (n = 120,000); P. falciparum Dd2 growth, SYBR Green, 72 h; Potency, µM (series often up to 28.9 µM), inactives show top-dose activity, negative = inhibition, most hits filed as inhibitors; active means well fitted inhibition curve with a large enough effect;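 further: plate controls were DMSO vehicle for no effect and reference drug for full effect; nearly all actives have a fitted effect of over 65% in size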
#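 Infected erythrocytes (Dd2, 0.3% parasitemia, 2.5% hematocrit final) are added to compound in RPMI-1640/Albumax II medium, grown 72 h at 37C in low oxygen, then lysed with saponin/Triton-X containing SYBR Green and read by fluorescence.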
# Numbers without * were called inactive; i = inactive; [ ] = another dose, or the depositor's remark. Potency means the concentration at half of the fitted maximal effect.
SMILES,Pf Dd2 growth
COc1ccc(-c2cc(-c3ccc(N4CCOCC4)nc3)cn3cncc23)cc1,0.79µM*
Cc1cc(C)cc(NC(=O)Cn2ccn3nc4c(c3c2=O)CCCC4)c1,6%
NCCN1C(=O)CC[C@H]2CN(C(=O)C3(c4ccccc4)CC3)CC[C@H]21,2%
O=c1c2nc(-c3ccc(O)c(F)c3)ccc2ncn1-c1ccccc1,13µM*
COc1ccc(CC(=O)Nc2ccc(=O)n3c2[C@@H]2C[C@@H](CN(S(=O)(=O)c4ccccc4)C2)C3)cc1,-16%
CN(C)c1ccc(NC(=O)CCn2ccn3nc4c(c3c2=O)CCCC4)cc1,4µM*
COc1ccccc1NC(=O)N1C[C@@H]2C[C@H](C1)c1c(-c3ccc(Cl)cc3)ccc(=O)n1C2,-7%
CCOC(=O)C1=C(CN2CCN(c3cc(C)ccc3C)CC2)NC(=O)NC1c1ccc(Cl)cc1 (configuration not stated),10µM*
O=C(NCc1csc(-c2cnccn2)n1)C(c1cccnc1)N1CCOCC1 (configuration not stated),5%
O=C1CO[C@H]2CN(Cc3ccc4c(c3)OCO4)C[C@H]2N1Cc1ccc(F)cc1,10µM*
Cn1cc(CN2CCNc3cc(Nc4cccnc4)ncc3C2)cn1,-1%[44.1 µM]
Cc1nc2c(c(C)nn2-c2ccccc2)c(C)c1CCC(=O)NCc1ccccc1,-27%
CCOC(=O)c1ccc(N2C(=O)c3n[nH]c(-c4ccco4)c3C2c2cccc(F)c2)cc1 (configuration not stated),10µM*
O=C(NC1CC1)C1COC2(CCN(C(=O)c3ccc(Cl)cc3)CC2)N1C(=O)c1cccc(F)c1 (configuration not stated),i
CCN(CC)CCCNC(=O)CSc1nc2nc(C)c(Cc3c(F)cccc3Cl)c(C)n2n1,-29%
COc1ccc(NC(=O)Cn2cc(S(=O)(=O)c3ccccc3)c(=O)c3cc4c(cc32)OCO4)cc1,-16%
CCN1C(=O)CCN(C(=O)C2CCCC2)CC12CCOCC2,9%
CCOc1cc(=O)n2c(c1C(=O)N1CCN(c3ccc(F)cc3)CC1)CCCC2,21%
O=C1CC(c2noc(-c3cccc(F)c3)n2)CN1c1ccc(Cl)cc1 (configuration not stated),36%
Cc1cc(-c2cc3c(cn2)CN(Cc2ccc4[nH]ccc4c2)CCN3)ccn1,-19%[44.1 µM]
COc1cccc(N2C(=O)NC(=NC3CCCCC3)C23CCN(CC2CCCCC2)C3)c1 (configuration not stated),-1%
CCN(CC)Cc1cnc2c(C(=O)NC3(c4ccccc4)CC3)cnn2c1,-16%
Cc1cc(F)ccc1NC(=O)c1cc2n(n1)CC(c1ccc(Br)cc1)OC2 (configuration not stated),i
COc1cccc(C2=CC(c3cc(Br)ccc3F)n3nnnc3N2)c1 (configuration not stated),-5%
O=C(CCC[C@@H]1[C@H]2CCCN3CCC[C@@H](CN1C(=O)c1ccccc1)[C@@H]23)N1CCCCC1,-4%
SMILES,Pf Dd2 growth
O=C(NCc1ccc(F)cc1)N1CCC2(CC1)CC(N1CCCCC1)CCO2 (configuration not stated),i
Cc1cn2nc(C(=O)N3CCC(C(=O)NC4CCCCC4)CC3)cc2c(=O)[nH]1,23%
CCc1ccc(NC(=O)c2cnn(-c3c(C)cccc3C)c2C2CCN(C(=O)OC(C)(C)C)CC2)cc1,-10%
O=C(Nc1nc2ccc(F)cc2s1)c1nc(S(=O)(=O)Cc2ccccc2F)ncc1Cl,77%
O=C(c1cnco1)N(CC1CCN(Cc2ccccc2F)CC1)CC1CCCO1 (configuration not stated),-14%
Fc1ccccc1-c1cc2c(cn1)CN(Cc1ccncc1)CCN2,i
Cc1cc(C)cc(NC(=O)C2CCN(C(=O)c3cnn(-c4ccccc4)c3-n3cccc3)CC2)c1,10%
NCc1cccc(-c2ccccc2F)c1,11µM*
CCC1=C(C(=O)OC)C(c2ccccc2)N2C(CC(=O)NCc3cccc(F)c3)=CSC2=N1 (configuration not stated),4µM*
Cc1nnc([C@@H]2CC(F)(F)CN2S(=O)(=O)c2ccc(F)cc2)o1,23%
Cc1cc(C)n(CCCNC(=O)c2cc(COc3ccc4sc(C)nc4c3)on2)n1,-11%
N#Cc1cccc(CN2Cc3[nH]cnc3C[C@H]2C(=O)NCc2ccco2)c1,-6%[44.1 µM]
C#CCN(C)CC[C@@H]1CC[C@H](O)[C@@H](C(=O)NCc2ccc(OC)cc2)O1,16%[44.1 µM]
COc1ccc(-n2nc(C3CCN(Cc4ccc(C#N)cc4)CC3)[nH]c2=O)cc1,i
O=C(NCc1cccs1)c1ccc(Cn2c(SCc3ccc(F)cc3)nc3cccnc32)cc1,-19%
CC(C)CN(CCCNC(=O)CN1C(=O)COc2ccc(S(=O)(=O)N3CCCCCC3)cc21)CC(C)C,11µM*
CCCc1cc(C(=O)N2CCN(C)C3(CCC(=O)N(CC)CC3)C2)n(C)n1 (configuration not stated),13%
CCOc1ccc(C(=O)N2CCC[C@H]2c2nc(-c3ccc(OC)c(OC)c3)no2)cc1,i
Cc1ccc(F)c(C(=O)N2CC(C)(C)C(C)(O)C2)c1Cl (configuration not stated),-1%
